Compound activity (PubChem BioAssay)
tim10-1 inh – inhibits growth of tim10-1 mutant yeast; inhibition, % at 20 µM; S. cerevisiae tim10-1 ts strain growth, BacTiter-Glo, 24 h; 330,000 tested, 2.2% active;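 active means inhibition of at least 40%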;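 further: mutant grown at 25 °C; 0% = DMSO wells with yeast and 100% = wells holding no yeast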
NLRP3 yeast inh – NALP3 inhibition in yeast; inhibition, % at 10 µM; Yeast reconstituted NLRP3/ASC/caspase-1, beta-gal luminescence, 24 h; 330,000 tested, 0.39% active;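 active means inhibition of 50% or more; inactive means inhibition below 50%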;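 further: plate controls were induced DMSO wells for no effect and uninduced yeast grown without galactose for full effect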
NALP1 inh – blocks the NALP1 inflammasome reconstituted in yeast | inhibition, % at 10 µM | 280,000 tested, 0.61% active | S. cerevisiae NALP1/ASC/caspase-1 growth, X-gal OD620, 72 h | AID 2071; in the data active means inhibition mostly above about 24%, no sharp cut-off; inactive means mostly below about 32%
TIM10 inh – growth inhibitors of TIM10 yeast strain; S. cerevisiae TIM10 strain growth, BacTiter-Glo luminescence, 24 h; inhibition, % at 10 µM; 330,000 tested, 1.4% active; AID 463195;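 active means inhibition of 40% or more at the single tested concentration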;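 further: wild-type TIM10 isogenic control strain grown at permissive 25 °C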
tim23-1 inh – inhibits growth of tim23-1 mutant yeast | S. cerevisiae tim23-1 growth, BacTiter-Glo luminescence, 24 h | inhibition, % at 20 µM | 330,000 tested, 1.3% active | AID 463212;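 active means growth inhibition of the mutant yeast at or above 50%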;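 further: temperature-sensitive mutant grown at 25 °C; plate controls were DMSO-treated mutant yeast for no effect and medium wells lacking yeast for full effect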
tim10-1 confirm – confirmation of tim10-1 mutant yeast growth inhibitors. S. cerevisiae tim10-1 ts strain growth, BacTiter-Glo, 24 h. inhibition, % at 20 µM. 7,400 tested, 56% active. shares compounds with tim10-1 inh;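 active means inhibition of yeast growth at or above a set limit in either of two repeat tests at 20 µM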;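 further: tim10-1 mutant grown at permissive 25 °C to find synthetic lethal compounds; 0% = DMSO yeast wells and 100% = medium wells without yeast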
* = called active by the depositor; / = no result shown. Shown are actives, neighbours in structure and some others; about 4% of the full set was active somewhere.

SMILES | tim10-1 inh | NLRP3 yeast inh | NALP1 inh | TIM10 inh | tim23-1 inh | tim10-1 confirm
O=C(Nn1c(SCc2ccc(F)cc2)nc2ccsc2c1=O)c1ccccc1 | 40.2* | -5.6 | 34.0 | 19.9 | 26.2 | 18.6
Cc1ccc(NC(=O)COc2ccc(Cl)cc2Cl)cc1S(=O)(=O)N1CCOCC1 | 48.7* | 25.0 | / | 33.5 | 35.9 | 19.9
CC1=C/C(=C(/c2cc(C)c(O)c(Br)c2)c2ccccc2S(=O)(=O)O)C=C(Br)C1=O | 54.2* | 23.3 | -5.3 | 37.5 | 49.7 | 43.8*
CC(NC(=O)C(C)N1CCN(Cc2ccccc2)CC1)c1ccccc1 (stereo not given) | 1.9 | 17.6 | 8.0 | -6.7 | -8.0 | /
COc1ccccc1-c1nc(-c2ccccn2)no1 | 20.7 | 11.1 | 10.5 | 19.1 | 19.5 | /
CC(c1ccccc1)n1c(SCC(=O)Nc2ccccc2)n[nH]c1=O (stereo not given) | -7.4 | 18.3 | -10.0 | 6.1 | 1.2 | /
CN(C)S(=O)(=O)c1cccc(NC(=O)/C=C/c2ccc(S(=O)(=O)N3CCOCC3)cc2)c1 | 1.7 | -1.0 | / | 3.5 | 4.7 | /
c1ccc(C(NCCNC(c2ccccc2)c2ccccc2)c2ccccc2)cc1 | 42.8* | 12.8 | 14.7 | 18.6 | 21.3 | 19.2
CC1C(=O)N2CCCc3cc(NC(=O)C(=O)NCc4ccccn4)cc1c32 (stereo not given) | -13.4 | 5.9 | / | 7.8 | -12.6 | /
COc1ccc(S(=O)(=O)N2CN(Cc3ccco3)c3nc4ccccc4nc32)cc1 | 47.0* | -7.8 | 16.8 | 19.5 | 26.7 | 27.2
COc1ccc2oc(C(=O)OCC(=O)N3CCC(C)CC3)c(C)c2c1 | 7.0 | 36.4 | 12.8 | -0.7 | 49.9 | /
Cc1nc(-c2ccccc2)cc(=O)[nH]1 | 8.0 | 15.2 | 21.9 | 6.7 | -0.4 | /
O=[N+]([O-])c1ccccc1S(=O)(=O)N1CCCc2ccccc21 | -12.8 | 18.4 | 27.4 | -22.3 | 16.5 | /
O=C(c1ccc2c3n(nc2c1)-c1ccccc1CO3)N1CCCCC1 | 51.0* | -14.1 | -11.9 | 32.9 | 48.6 | 48.5*
Cc1cccc(C)c1N/C=C/c1onc(C)c1[N+](=O)[O-] | 1.7 | 15.8 | 27.4 | -7.5 | 1.5 | /
CCOc1ccc(S(=O)(=O)NCCc2ccccn2)cc1 | -8.8 | 14.8 | / | -14.3 | -2.5 | /
CC1CCc2nc(NC(=O)c3ccco3)sc2C1 (stereo not given) | 45.2* | 6.9 | -3.9 | 38.7 | 18.0 | 31.1*
COC(=O)c1ccccc1NC(=O)c1sc(=S)n(C)c1N | 46.1* | 2.2 | 0.8 | 35.0 | 30.2 | 22.4
COc1ccccc1-c1ccc(/C=C2/C=C(CC(C)C)OC2=O)o1 | 42.0* | 15.7 | 17.0 | 22.0 | 30.9 | 35.9*
Cc1cc(/C(N)=N/OC(=O)c2ccccc2Cl)no1 | 9.7 | 10.1 | 17.4 | -21.0 | 13.1 | /
OC(COc1ccc2ccccc2c1Br)Cn1cnc(-c2ccccc2)c1 (stereo not given) | 43.5* | 10.9 | 27.9 | -6.0 | 8.4 | 44.0*
COc1ccccc1OCCn1cc(C=O)c2ccccc21 | 23.8 | 22.8 | 8.4 | 4.4 | 29.6 | /
CCn1c(-c2cc(-c3ccccc3OC)nc3ccccc23)n[nH]c1=S | 12.9 | 5.3 | 5.6 | 23.6 | 21.1 | /
COc1ccc(N2CC(C(=O)N[C@@H](C)C(=O)NCc3ccccc3OC)CC2=O)cc1 (stereo not given in full) | 1.8 | 0.4 | 15.5 | -0.4 | -2.5 | /
O=C(Nc1ccc(NC(=O)c2cccs2)cc1)c1cccs1 | -45.0 | 1.8 | 5.6 | -6.9 | -2.6 | /
SMILES | tim10-1 inh | NLRP3 yeast inh | NALP1 inh | TIM10 inh | tim23-1 inh | tim10-1 confirm
CC(C)N1CCc2c(sc(NC(=O)c3ccc4ccccc4c3)c2C(N)=O)C1 | 13.4 | 9.5 | 16.2 | 18.7 | 39.6 | /
FC(F)(F)c1nc2ccccc2c2nc3ccccc3n12 | 41.4* | -13.9 | 20.7 | 11.7 | 1.4 | 18.7
COc1ccc2nc3cc(Cl)ccc3c(Nc3cc(C(C)C)c(O)cc3C)c2c1 | 46.7* | 35.6 | 26.7 | 18.5 | 40.6 | 36.6*
COc1ccc(N2CC(C(=O)Nc3ccc(S(=O)(=O)Nc4nccs4)cc3)CC2=O)c(OC)c1 (stereo not given) | 13.5 | 12.0 | / | 3.6 | 13.6 | /
O=C(O)C1CCCN1c1nc(-c2ccc(Cl)c(Cl)c2)cc(C(F)(F)F)n1 (stereo not given) | -1.2 | -19.2 | / | 2.2 | 8.8 | /
N/C(=N\OC(=O)CCCc1ccccc1)c1ccc([N+](=O)[O-])cc1 | 45.8* | -3.1 | 29.2 | 24.5 | 31.6 | 52.3*
CCC(=O)Oc1c(S(=O)(=O)c2ccc(C)cc2)c(C)nn1C(C)(C)C | 43.7* | 4.5 | -0.8 | 13.1 | 42.9 | 22.9
C[C@H](CO)N1C[C@H](C)[C@@H](CN(C)Cc2ccc(C(=O)O)cc2)Oc2c(NS(=O)(=O)c3cn(C)cn3)cccc2C1=O | -5.5 | 23.7 | / | -4.6 | -11.6 | /
NC(=O)N/N=C/c1sc(N2CCCCC2)nc1-c1cccs1 | 9.3 | 22.9 | / | 36.4 | 31.3 | /
COc1cc(/C=C/c2ccc3cccc(O)c3n2)c(Br)cc1O | 46.6* | -52.8 | -16.7 | 37.4 | 47.5 | 46.0*
O=c1c2c([nH]n1-c1ccccc1)CCCC2 | 46.1* | -12.3 | -0.2 | 20.0 | 39.1 | 27.2
COc1ccc(OC)c(S(=O)(=O)N2C(C)CCCC2C)c1 (stereo not given) | 42.5* | 13.8 | 7.4 | 13.1 | 30.2 | 22.1
CSCCC(NC(=O)COc1ccccc1)C(=O)N(C)Cc1ccc(Cl)cc1Cl (stereo not given) | 15.9 | 11.3 | / | 2.8 | 33.5 | /
N#CC(CC(=O)c1ccc(F)cc1)c1ccc2c(c1)OCO2 (stereo not given) | 40.5* | 12.5 | 14.1 | 18.0 | 38.9 | 30.9*
Cc1ccc2c(c1)CCCN2C(=O)c1cc2ccccc2oc1=O | 43.2* | 11.0 | 17.9 | 24.2 | 49.2 | 43.8*
COc1ccc(CCCc2nnc(SCC(=O)NN)o2)c(C)c1 | 16.6 | 16.7 | -61.0 | 10.2 | 20.1 | /
CCOc1ccc(CCNC(=O)CCS(=O)(=O)c2ccc(C)cc2)cc1OCC | 14.7 | 2.9 | 9.7 | 10.3 | 22.0 | /
O=C(CCl)Nc1c(C(=O)Nc2ccc3c(c2)OCCO3)oc2ccccc12 | 41.8* | 29.2 | -0.2 | 39.0 | 48.2 | 21.3
COc1ccc(-n2cc3c(-c4cccc(Br)c4)nnc(C)c3n2)cc1 | 46.2* | 28.2 | 35.7 | 26.2 | 48.4 | 30.5
S=c1nc(-c2ccccc2)[nH]c2ccc(Br)cc12 | 42.9* | 20.6 | 30.5 | 37.2 | 25.6 | 15.4
CCc1ccc(-c2cc(C(=O)N/N=C/c3c[nH]c4ccccc34)[nH]n2)cc1 | 9.5 | -2.6 | 12.4 | 18.9 | 7.4 | /
CC(C)(C)CC(C)(C)c1ccc(OCCOCC[N+](C)(C)Cc2ccccc2)cc1 | 41.7* | 29.2 | / | 14.0 | 27.7 | -9.2
